Experimental findings from PubChem BioAssay AID1739 (National Center for Advancing Translational Sciences (NCATS), 2009) are described below.

Molecules are shown by their SMILES. Results filed as inconclusive are left out. Where a call stands in place of a potency, no number is given. Active and inactive are the calls of the source. Calls follow the shape of the dose curve; as a rule, active = well fitted inhibition curve with a large enough effect; inconclusive = small, poorly fitted or top-dose-only effect; inactive = flat fitted curve, though single readings scatter.

This experiment in a line: Counterscreen Assay for Enhancers of SMN2 Splice Variant Expression: Modulation of SMN1 Expression. The settings on record: HEK293 SMN1-luciferase reporter, luminescence, 30-36 h; series mostly up to 22.8 µM. From the text:
NIH Chemical Genomics Center [NCGC] NIH Molecular Libraries Probe Production centers Network [MLPCN] MLPCN Grant: R03 MH084179-01 Assay Submitter (PI): Elliot Androphy NCGC Assay Overview: Spinal muscular atrophy (SMA) is caused by insufficient levels of the survival motor neuron protein SMN. The SMN locus on chromosome 5q13 contains two inverted copies of SMN called SMN1 and SMN2 which are 99% identical at the amino acid level. SMN1 is a fully functional protein and SMN2 skips exon 7 90% of the time. Skipping of exon 7 produces non-functional protein product. 10% of the SMN2 protein includes exon 7 and is fully functional. In the SMA disease state, mutations in the SMN1 locus are the cause of the disease state. Because only 10% of SMN2 is of the fully functional form, it is not sufficient to overcome the deficiency produced by the loss of the SMN1 product. A therapy that either increase the amount of SMN2 product made or to increase the inclusion of exon 7 has been proposed for the treatment of SMA. We have designed an assay to identify small molecules that can increase the amount of functional SMN2 product by appending a luciferase reporter gene after the native SMN2 gene, such that inclusion of exon 7 in the expressed product places the luciferase sequence in frame, thus generating functional luciferase enzyme. As a counterscreen for nonspecific modulators of expression, we have run compounds through a similar assay that measures expression of an SMN1-luciferase chimera.
NCGC Assay Protocol Summary: This screen utilizes a luciferase reporter gene assay, combining the promoter with the major portion of the native SMN1 cDNA (exons 1 -7, intron 8 , exon 8 fused to luciferase) stably expressed in HEK293 cells. Compounds that increase luciferase signal presumably enhance expression of the functional SMN1 splice variant. Passaging media contained DMEM w/ glutamax (+phenol red) 10% FCS, 1x pen/strep, 200 ug/ml hygro, 1x sodium pyruvate. Assay media contained DMEM w/ glutamax (-phenol red) 10% FCS, 1x pen strep, 1x pyruvate Sequence, Parameter, Value, Description (1) Cells, 5 uL, 2000 cells/well, 1536 TC treated White solid bottom plate (2) Time, 10-12 hours, 37C 5% CO2 (3) Compound, 23 nl, MLSMR Library (4) Control Compound, 23 nL, Sodium butyrate st 4.5mM (final) conc (5) Time, 30-36 hours, 37C 5% CO2 (6) Reagent, 3 ul, One Glo (TM) from Promega (7) Time, 5-15 minutes, Room temp (8) Detector, Viewlux: luminescent read, 60 second integration, high speed 2x binning Keywords: Spinal muscular atrophy, SMA, SMN2, high throughput screening, MLSMR, MLPCN, NIH Roadmap, qHTS and NCGC
`Cc1ccc(C(=O)Cn2c3c(sc2=N)CCCC3)cc1`: the Potency was 7.94 µM (active). Under `Cc1nnc(-c2ccccc2)[nH]c1=O` stands “inactive”; under `CC(C)(C)n1nnnc1C(c1ccc2ncccc2c1)N1CCSCC1` (stereo not drawn), “inactive”; under `Cc1ccc(-c2nnc(-c3ccccc3)c(N3CCOCC3)n2)cc1`, “inactive”. Under `CC1CN(c2nc(-c3ccc(Br)cc3)nnc2-c2ccccc2)CC(C)N1` (stereo not drawn) stands “inactive”.

For `O=c1cc(N2CCN(c3cccc(Cl)c3)CC2)[nH]c(=O)n1C1CCCCC1`, the Potency entry is “inactive”. Under `COCCCN1C(=O)C(=O)/C(=C(/O)c2ccc3c(c2)CC(C)O3)C1c1cccnc1` (stereo not drawn) stands “inactive”. Under `COc1ccc(-c2csc(N3CCC(C(N)=O)(N4CCCCC4)CC3)n2)cc1` stands “inactive”; under `CN(Cc1ccccc1)Cc1c(F)cccc1F`, “inactive”; under `FC(F)(F)c1cccc(-c2nnc(-c3ccccc3)c(N3CCOCC3)n2)c1`, “inactive”. Under `Clc1ccc(-c2nnc(-c3ccccc3)nc2-c2c[nH]c3ccccc23)cc1` stands “inactive”; under `Nc1ccccc1-c1nnn(CC(=O)N2CCCc3ccccc32)n1`, “inactive”; under `COc1nc(-c2ccccc2)nnc1-c1ccccc1`, “inactive”. `Cn1cnc2c(NCc3ccco3)ncnc21`: the Potency entry was “inactive”.

For `NC(=O)N1c2ccccc2C=Cc2ccccc21`, the Potency result is “inactive”. Under `OCCCNc1nc(-c2ccc(Cl)cc2)nnc1-c1ccc(Br)cc1` stands “inactive”; under `FC(F)(F)c1nnc(-c2ccccc2)nc1Oc1ccccc1`, “inactive”. Under `CN1CCN(c2nc(-c3ccc(Br)cc3)nnc2-c2ccccc2)CC1` stands “inactive”. Under `COc1cccc(NC(=O)CSc2nc3ccccc3nc2N2CCOCC2)c1` stands 5.01 µM (active); under `Clc1ccc(-c2nnc(-c3ccccc3)nc2N2CCSCC2)cc1`, “inactive”; under `O=S(=O)(NC1CCCc2ccccc21)c1cnc[nH]1` (stereo not drawn), “inactive”. In the case of `Clc1ccc(-c2nnc(-c3ccc(Br)cc3)c(N3CCSCC3)n2)cc1`, the Potency result was “inactive”.

Turning to `Brc1nc2ncnc(NCc3ccco3)c2[nH]1`, the Potency result is “inactive”.
